Data on 76 compounds can be found in ChEMBL document CHEMBL4513216, “Probing the Open Global Health Chemical Diversity Library for Multistage-Active Starting Points for Next-Generation Antimalarials” (ACS Infect Dis, 2020).

Among all 69,000 compounds or so, about 8,600 (12%) showed an effect of 50% or more. This is one part of a sample in which strong results are shown more often than they occur.

This experiment deals with Plasmodium berghei. The experiment in a line: Screen against P. berghei liver stage (PbLuc), transformed with Luciferase, at 10uM. The class given is functional, HepG2. To be noted: tested at 10 uM.
On to `COCCN(C/C=C/c1ccccc1)Cc1ccccn1`, for which the INHIBITION was determined as 27.8%. Next, `N#Cc1ccc(C(=O)NCCCNc2ccc(C(F)(F)F)cn2)cc1`: 42.7%; `CNCCNc1nccc(-c2cn(C)nc2C)n1`: 19.4%; `CNC(=O)CN1CCCC12CCN(C(=O)c1ccsc1)CC2`: -0.937%. Regarding `COc1cccc(CNCc2nc3ccccc3c(=O)[nH]2)c1`, the INHIBITION was 16.5%.

`COCC(=O)N1CCC2(CCC2NS(=O)(=O)c2ccccc2)CC1` (stereo unspecified): the INHIBITION worked out at 64.5%. For the compound `CN(Cc1cnn(C)c1)C(=O)NCc1cc(Br)cs1`, the INHIBITION stood at 34.95%. Turning to `CNc1nc(CNC(=O)Nc2ccc([S+](C)[O-])c(F)c2)cs1` (stereo unspecified), the INHIBITION is recorded as 22.955%. With `CC(C)CCN(C)Cc1ccccc1-c1nc(C(C)C)cc(=O)[nH]1`, the INHIBITION is recorded as -6.83%.

With `Cc1cccc(C(=O)N2CC(Cc3nccc4ccn(C)c34)C2)n1`, the INHIBITION is reported as -23.8%. Next, `O=S(=O)(c1cccs1)N1CC[C@H]2[C@H]1CCN2CC1CC1`: 2.58%; `CC(C)CN1CC[C@@H]2[C@@H]1CCN2S(=O)(=O)c1cn(C)cn1`: 13.7%. Regarding `CCn1cnnc1C1CCN(C(=O)COCCc2ccccc2)CC1`, the INHIBITION was 32%. As to `CNC(=O)COc1ccc(CNCc2cc(F)ccc2F)cc1`, the INHIBITION is recorded as -4.12%. Next, `Cc1cccc(C)c1NCc1noc(C2CC2)n1`: 36.3%.

As for `Cn1ncc2c1C(COCC1CC1)CN(Cc1ccncc1)C2` (stereo unspecified), the INHIBITION is 22.2%. The same measure for `CS(=O)(=O)NC1CC2(CCN(CCF)CC2)Oc2ccccc21` (stereo unspecified): 12.5%; for `Cn1ncc(C(=O)N2CCOCC2)c1Cl`: 0.57%. On to `O=C(C1CC1)N1CCN2C[C@H](c3ccccc3)[C@@H](CO)[C@H]2C1`, for which the INHIBITION is given as 51%. For `Cc1cc(C)n(-c2cncc(NCCNC(=O)C(C)C)n2)n1`, the INHIBITION was found to be -23.5%.

In the case of `Nc1cc(N2CCOCC(Cc3ccc4[nH]ccc4c3)C2)ncn1` (stereo unspecified), the INHIBITION is 66.5%. With `CCS(=O)(=O)N1Cc2c(Cn3cccc3)nn(C(C)C)c2C1`, the INHIBITION turned out to be 12.1%.

Consider `Cc1noc(C)c1S(=O)(=O)NCC(C)(O)c1ccc2c(c1)OCO2` (stereo unspecified), for which the INHIBITION is recorded as 31.3%. The same measure for `Cn1cccc1CN1CCC2(CC1)CCN(C(=O)c1cnccn1)CC2`: 39.5%.

As for `CCOc1ccc(N2CCCN=C2NC(=O)c2cccc(Cl)c2)cc1`, the INHIBITION was 23.5%. The same measure for `Nc1nc(NCCO)cc(N2CCc3c([nH]c4ccccc34)C2)n1`: 78.5%; for `CN(C)CCn1c([C@H]2CCCO2)cc2cccnc21`: 56.8%; for `CN1CCCN(C(=O)NCc2cc(Br)cs2)CC1`: -13.935%.

With `COc1ccccc1CCNC(=O)N(C)C(C)CS(C)(=O)=O` (stereo unspecified), the INHIBITION was 38.7%. The same measure for `CCc1cccc(OCCn2cccc(C#N)c2=O)c1`: 68.3%; for `CC(NC(=O)Cn1cccn1)c1ccc2c(c1)OCCCO2` (stereo unspecified): 62.1%; for `Cc1ccc2cnn(CCC(=O)Nc3c(C)nn(C)c3C)c2c1`: -8.19%.

For `CCc1ccc(C(=O)N2CCCCC2CNS(C)(=O)=O)o1` (stereo unspecified), the INHIBITION was determined as -23.5%. Next, `CN(Cc1nnc2n1CCC2)C(=O)Cc1ccc2c(c1)CCC2`: 19.2%; `O=C(c1cccnc1)N1CCOC(c2ccc(-c3cncnc3)cn2)C1` (stereo unspecified): 31.6%. Next, `COc1ccc(CN(C)C(=O)NC(C)c2nncn2C)cc1F` (stereo unspecified): -24.7%; `CC(C)CNC(=O)CNC(=O)NC(c1nccs1)C1CC1` (stereo unspecified): 8.59%. For the compound `Cc1nccc(CNC(=O)CCc2c(C)nc3cc(O)nn3c2C)n1`, the INHIBITION worked out at -9.19%. Next, `O=C(O)c1cccnc1CN1CCCCC1CCc1cccs1` (stereo unspecified): 5.78%; `Cc1cccc(C(=O)N2CCCC(c3noc(C)n3)C2)n1` (stereo unspecified): 4.71%. Turning to `O=C1NCCN1CCNc1cc(-c2ccccc2)nc2ccnn12`, the INHIBITION was determined as -39.2%. As to `COCC(=O)N1Cc2nccn2CC(COc2cccnc2)C1` (stereo unspecified), the INHIBITION is listed as 29.3%. The same measure for `Fc1cccc(-n2ccc(CN3CCCC3Cn3cncn3)n2)c1` (stereo unspecified): -19.4%; for `O=C(C1CNCCN1C(=O)CCc1cccnc1)N1CCOCC1` (stereo unspecified): 42.1%; for `CC1=N[C@@]2(CC[C@@H]3CN(CC4CC4)C[C@@H]32)C(=O)N1CC1CC1`: 12.4%. In the case of `CCOc1ccc2nc(CN3CCOC(CN)C3)ccc2c1` (stereo unspecified), the INHIBITION amounted to 24.8%. Next, `Cc1noc2ncc(S(=O)(=O)N3CCCC(C)(C)CC3)cc12`: 36.1%; `O=C(Cc1cn2ccsc2n1)N1CCCC(n2cccn2)C1` (stereo unspecified): -1.12%; `Cc1nc(NC(=O)c2cccnc2N2CCOCC2)sc1C`: 62.9%. On to `CN(Cc1nc2ccccc2o1)CC1CCCN1c1cccnn1` (stereo unspecified), for which the INHIBITION was 55%. For the compound `Fc1cccc(N2CCCC3(CN(Cc4cccnc4)CCO3)C2)c1` (stereo unspecified), the INHIBITION came to 71.9%. Next, `CCc1nc2n(n1)CC(NCc1cnn(-c3ccccc3)n1)CC2` (stereo unspecified): 10.9165%. For the compound `O=C(Cn1cc(I)cn1)N1CCNC1=O`, the INHIBITION was -28%.

In the case of `Cc1nc(N2CCN(C(=O)CC3CCCC3)CC2)c2cnn(C)c2n1`, the INHIBITION amounted to 0.0944%. `CN1CC(Nc2ccc(Br)cc2C#N)CCC1=O` (stereo unspecified): the INHIBITION is recorded as 58.9%. The same measure for `CN(C)Cc1cncc2c1CCN(Cc1ccoc1)C2`: 24.9%; for `CC(O)(CNC(=O)c1cccnc1-n1cccn1)c1cccs1` (stereo unspecified): 35.4%; for `COc1cccc(-c2c[nH]c(C)n2)c1F`: -114%. As to `CCN(Cc1cccc(F)c1)Cc1nc2c(cnn2C)c(=O)[nH]1`, the INHIBITION is 3.73%. Consider `COC(=O)C(C)(C)NC(=O)C1CC(=O)N(C2CCCC2)C1` (stereo unspecified), for which the INHIBITION is on record as 20.1%. On to `C[C@@H]1CN(C(=O)CCCN2CCOCC2)CC[C@@]1(O)C1CCC1`, for which the INHIBITION stood at 64.9%.

Regarding `Cc1ccc(N2CCCC(NCCS(C)(=O)=O)C2)nn1` (stereo unspecified), the INHIBITION came to 64.4%. For `CN1CC2(CCCN(Cc3ccccc3OCC(=O)O)C2)OC1=O` (stereo unspecified), the INHIBITION was 1.37%.

Consider `CNc1nc(CNC(=O)Nc2cccc(C)c2Cl)cs1`, for which the INHIBITION worked out at -25.15%. With `CCc1ccc(CN2CC[C@H]3[C@H]2CC(=O)N3Cc2cccc(C)n2)o1`, the INHIBITION was 30.9%.

`Cc1cc(C)cc(OCCNC(=O)C(C)Sc2nncn2C)c1` (stereo unspecified): the INHIBITION was 53.6%. Next, `COc1ccc(CN(C)[C@@H]2CN(C(=O)c3cccs3)C[C@H]2O)cc1`: 24.5%; `Cc1ccc(C2CCCN(C(=O)c3cnn(C)c3)C2)nc1` (stereo unspecified): 3.91%; `COCCOCCNC(=O)c1cccc(Cn2nc(C)cc2C)c1`: 26.6%.

Take `COCCN1CCN(Cc2ccc(Cl)cc2)[C@H]2CS(=O)(=O)C[C@H]21`: the INHIBITION is recorded as 52.1%. On to `O=C(CN1CCc2sccc2C1)Nc1ccnc2ccnn12`, for which the INHIBITION is given as 82.2%.

In the case of `Cc1cc(CN2C[C@@H]3COC[C@H](C(=O)N4CCCCO4)[C@@H]3C2)no1`, the INHIBITION was determined as 21.8%.

Turning to `Cn1cc(CN2CCc3onc(C(=O)N4CCCC4)c3C2)cn1`, the INHIBITION was 33.5%. The same measure for `Cc1ccc(CNC(C)c2ccc(OCC(=O)NC3CC3)cc2)o1` (stereo unspecified): 40%; for `Cc1ccoc1C(=O)N1CCc2ccc(=O)n(CCN(C)C)c2CC1`: -16.2%; for `CCOc1ccc(CN2CCOCC2c2[nH]ncc2C)cc1CO` (stereo unspecified): 29.65%.
